Assay results: publication PMC4336329 (PLoS ONE, 2015)
In all, about 310,000 compounds went through this assay and about 14,000 (4.5%) showed an effect of 50% or more. The effect is printed as a negative number. This is one part of a sample in which strong results are shown more often than they occur.

target: human ether-à-go-go-related gene (hERG) potassium channel (human, UniProt Q12809); assay: primary screen, population patch clamp on CHO cells stably expressing hERG; higher = less effect of the substance
Sequence (Q12809 whole entry, looked up): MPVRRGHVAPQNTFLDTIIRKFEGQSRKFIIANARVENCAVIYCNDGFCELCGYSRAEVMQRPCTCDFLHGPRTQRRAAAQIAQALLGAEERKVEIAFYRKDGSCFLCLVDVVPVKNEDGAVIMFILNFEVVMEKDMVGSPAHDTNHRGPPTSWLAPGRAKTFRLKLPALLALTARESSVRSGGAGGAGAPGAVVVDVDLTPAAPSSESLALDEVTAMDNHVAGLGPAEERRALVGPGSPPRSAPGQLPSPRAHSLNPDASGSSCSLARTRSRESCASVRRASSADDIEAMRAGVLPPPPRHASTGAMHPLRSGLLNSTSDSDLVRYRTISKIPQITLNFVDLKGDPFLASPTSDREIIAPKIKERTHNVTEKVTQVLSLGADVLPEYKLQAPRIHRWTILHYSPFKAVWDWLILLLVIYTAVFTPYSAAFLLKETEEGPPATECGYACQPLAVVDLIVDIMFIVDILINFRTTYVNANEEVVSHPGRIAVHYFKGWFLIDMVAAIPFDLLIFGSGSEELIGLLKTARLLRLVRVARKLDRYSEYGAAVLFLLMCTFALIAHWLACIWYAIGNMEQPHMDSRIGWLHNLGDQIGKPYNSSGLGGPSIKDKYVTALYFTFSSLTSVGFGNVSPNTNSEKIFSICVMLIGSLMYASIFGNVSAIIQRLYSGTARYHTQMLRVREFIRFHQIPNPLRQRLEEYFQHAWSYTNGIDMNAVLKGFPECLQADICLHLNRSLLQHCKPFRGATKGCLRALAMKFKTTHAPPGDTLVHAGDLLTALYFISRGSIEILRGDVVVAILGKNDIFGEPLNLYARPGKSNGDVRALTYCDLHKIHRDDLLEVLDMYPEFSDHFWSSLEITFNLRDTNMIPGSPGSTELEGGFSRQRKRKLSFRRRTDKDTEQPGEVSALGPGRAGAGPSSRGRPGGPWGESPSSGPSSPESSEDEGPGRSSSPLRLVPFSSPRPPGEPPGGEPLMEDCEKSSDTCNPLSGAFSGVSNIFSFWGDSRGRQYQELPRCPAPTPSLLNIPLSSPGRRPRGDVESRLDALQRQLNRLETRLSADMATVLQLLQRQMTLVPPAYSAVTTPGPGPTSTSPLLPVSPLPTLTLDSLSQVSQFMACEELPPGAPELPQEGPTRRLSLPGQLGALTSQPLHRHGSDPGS
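Note: peak tail current of the secondary pulse compared with the same well before compound.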

| SMILES | hERG current change (%, negative = inhibition) at 10uM [%] |
| --- | --- |
| COc1ccc(NC(=O)c2ccccc2NC(=O)c2ccco2)cc1 | 18.5 |
| CCCN1CCC(=NNC(=O)c2ccc(Br)o2)CC1 | -7.22 |
| C#CC(C)(C)NC(=O)c1ccccc1OC | 1.69 |
| COc1ccccc1N=Nc1c(O)[nH]c2ccc(Br)cc12 | 14.2 |
| CC(=O)c1c(C)[nH]c(C(=O)OCC(=O)C(C)(C)C)c1C | -2.38 |
| O=[N+]([O-])c1ccc(-c2nc(NCC3CCCO3)c3ccccc3n2)cc1 (centres unmarked) | 12.3 |
| CCN1C(=O)CC(N2CCC(Cc3ccccc3)CC2)C1=O (centres unmarked) | -2.52 |
| CCc1ccc(OCC(=O)N/N=C\c2ccco2)c([N+](=O)[O-])c1 | -67.4 |
| O=C(CC(c1ccccc1)c1cc(Cl)ccc1O)N1CCCC1 (centres unmarked) | -17.5 |
| CC(=O)c1cccc(N2C(=O)C3C4CCC(C4=C(C)C)C3C2=O)c1 (centres unmarked) | 21.1 |
| Cc1cccn2c(=O)c3cc(C(=O)NC4CCCC4)c(=N)n(C4CCCCC4)c3nc12 | -80.7 |
| CCOc1ccc(C(C)=O)cc1N1C(=O)C2C3C=CC(C3)C2C1=O (centres unmarked) | 8.85 |
| COc1ccc(C(=O)N/C(=C\c2cn(S(=O)(=O)N(C)C)c3ccccc23)C(=O)N2CCOCC2)cc1 | -47 |
| Cc1ccc(NC2c3ccccc3C(=O)N2CCN2CCOCC2)cc1 (centres unmarked) | -12.9 |
| CCCNC(=O)c1cc(Cl)c(NC(=O)C2=C(C)OCCS2)cc1OC | -14.5 |
| COc1ccccc1NC(=O)CSc1nnc(C2CCCCC2)n1N | 5.54 |
| Cc1cc(NC(=O)C(=O)NCCN2CCN(C(=O)c3cccs3)CC2)ccc1Br | -63.7 |
| O=S(=O)(c1ccc(SCCO)nc1)N1CCOCC1 | -2 |
| COC(=O)CNC(=O)CNC(=O)Nc1ccccc1Cl | 9.2 |
| CCCCn1c(CCNC(=O)c2cccs2)nc2ccccc21 | -33.2 |
| CN1CCC(NC(=O)Nc2cccc(C(F)(F)F)c2)CC1 | -0.705 |
| Cc1cc(NC(=O)C23CC4CC(C2)CC(n2cnc([N+](=O)[O-])n2)(C4)C3)no1 | -32.4 |
| Cc1cc(C)c(S(=O)(=O)c2ccccc2Cl)c(=O)[nH]1 | 10.7 |
| CC(C)Cn1c(-c2ccco2)nc2c(c(=O)c3ccccc3n2C)c1=O | -59.3 |

| SMILES | hERG current change (%, negative = inhibition) at 10uM [%] |
| --- | --- |
| CN1CCN(NC(=O)c2ccc(Cl)c([N+](=O)[O-])c2)CC1 | 8.74 |
| CNC(=S)N(Cc1ccc(OC)cc1)Cc1cc2cc(C)ccc2[nH]c1=O | 18 |
| Cc1ccc(Cn2c(=N)c(S(=O)(=O)c3ccc(C)cc3)cc3c(=O)n4ccccc4nc32)cc1 | 17.7 |
| CC(C)CSc1oc(-c2ccco2)nc1S(=O)(=O)c1ccccc1 | -19.7 |
| CC(=O)c1c(C(C)=O)c(C)n(NC(=O)c2ccncc2)c1C | 8.37 |
| CN(CCC1CCOCC1)C(=O)C1CCC(=O)N(CCc2ccc(Cl)cc2)C1 (centres unmarked) | -62 |
| COc1cccc(C(=O)NCC2CCN(c3ccc(S(=O)(=O)N4CCOCC4)cc3)CC2)c1 | -22.9 |
| Cn1c(=O)c2c(nc(SCc3cccnc3)n2Cc2ccc(F)cc2)n(C)c1=O | -30.7 |
| COc1ccc(CCN=C(N)NS(=O)(=O)c2ccccc2)cc1OC | 19.5 |
| CCCCCOc1ccc(C)cc1CN(CCCl)CCCl.Cl | 13.1 |
| COc1ccc2cc(C(=O)C3CCCN(Cc4cccc(C)n4)C3)ccc2c1 (centres unmarked) | -66.5 |
| CC1(C)CC2CC(C)(CN2C(=O)c2ccccc2)C1 (centres unmarked) | 8.08 |
| Cc1c(Cl)cccc1NC(=S)N(Cc1ccco1)C(C)c1ccccn1 (centres unmarked) | -11 |
| Cc1ccc(-n2ncc(C(=O)O)c2C2CCN(C(=O)OC(C)(C)C)CC2)cc1 | -3.86 |
| COc1ccc(NC(=S)N(Cc2cccnc2)Cc2ccco2)cc1 | -24.5 |
| OCC1(CCOc2ccccc2)CCN(C2Cc3ccccc3C2)CC1 | -72.8 |
| Nc1c2c(nc3ccc(Br)cc13)N(Cc1ccccc1)CC2 | -43.5 |
| O=C(NCc1c(O)ccc2ccccc12)c1ccccc1 | 12 |
| COc1ccc(CN2CCN(Cc3cccc4nonc34)CC2CCO)c(C)c1C (centres unmarked) | -68.3 |
| Cc1ccccc1NC(=O)CSc1nnnn1C | 6.94 |
| Cn1cc(CN2CCC(N3CCNC(=O)CC3)CC2)c(-c2ccccc2F)n1 | 8.43 |
| COc1ccc2cc(C(=O)C3CCCN(C(=O)/C=C/c4ccccn4)C3)ccc2c1 (centres unmarked) | -18.3 |
| CCOC(=O)C1CCN(C(=O)c2cc3c(=O)n4ccccc4nc3s2)CC1 | -6.6 |
